Source: PubChem
Only some compounds are listed: those with a hit (about 5.5% of all), similar ones and a draw of the others.
Giardia kill – kills Giardia lamblia; Giardia lamblia trophozoite viability; activity change, % at 7.66 µM, hits read low; 0.15% of 340,000 active; AID 540267; in the data active = activity change below about -80%; inconclusive = between about -30% and that limit;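 note: parasites exposed to compound for two days anaerobically before the ATP read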
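Giardia trophozoites, 100 cells per well, were exposed to compounds for 48 hrs at 37 deg C under anaerobic conditions; viability was then read as ATP content by bioluminescence after 15-30 min at room temperature.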
ELG1 DNA repair – ELG1-dependent DNA repair inhibition; HEK293T ELG1-luciferase reporter, luminescence, 16 h; DNA damage induced by 5-fluorouridine; Potency, µM (highest dose often 46.1 µM), for the others: at the top dose activity change, negative = inhibition, hits mostly inhibitors; 2.3% of 330,000 active; AID 504467; note: potency is the fitted concentration of half-maximal effect; nearly all actives have a fitted effect of over 55% in size
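Cells (2,000 per well) received 5-fluorouridine plus test compound or DMSO and were incubated 16 hr at 37 °C, 5% CO2. Luciferase activity was read by luminescence 30 min after ONE-Glo addition; signal suppression marked inhibition of damage-induced ELG1 function.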
Coupling enz – counter-screen for Giardia aldolase inhibitors: coupling enzyme system. coupling enzyme system counterscreen, AmpLite Red fluorescence. activity change, negative = inhibition, % at 58.2 µM, hits read low. 0.67% of 290,000 active. AID 2472; in the data active = activity change below about -30%
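Compounds tested against the coupling enzymes alone at 57.5 uM final; readout was AmpLite Red fluorescence (525/598 nm) after 20 min at RT.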
Sfp inh – blocks B. subtilis Sfp PPTase activity; Q9F4F7; Biochemical Sfp PPTase activity, qHTS; Potency, µM, for inactives: largest response in the series, negative = inhibition, hits mostly inhibitors; 3.5% of 310,000 active;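 note: the enzyme is Sfp with the accession as filed and its product quenches rhodamine fluorescence; potency is the fitted concentration of half-maximal effect; 0% = enzyme reaction without inhibitor and -100% = no enzyme wells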
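Sfp 15 nM + cpd, 15 min RT; start w/ rhodamine-CoA 5 uM, BHQ-2-YbbR 12.5 uM (final); 50 mM Hepes pH 7.6, 10 mM MgCl2, 0.01% NP-40, 0.01% BSA; read 525/598 nm at 0 and 30 min.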
Numbers without * were called inactive; ? = inconclusive; . = not tested or not shown; ! = not active in a repeat. Unless noted, calls come from the whole dose curve; as a rule, active = well fitted curve in the direction sought with a large enough effect; inconclusive = small, poorly fitted or top-dose-only effect, or another doubt; inactive = no such curve, though single readings can be large; an effect the other way counts as inactive or inconclusive. Unless noted, % is set by controls: 0 for no effect and ±100 for the full control effect.

SMILES	Giardia kill	ELG1 DNA repair	Coupling enz	Sfp inh
Nc1ccc(N2CCCCC2)c(S(=O)(=O)Nc2ccccc2Cl)c1	-15.4	4.3%	-0.7	28.2µM*
COc1ccc(C2CC(=O)c3sc(N)nc3C2)cc1 (stereo not given)	3.3	2.9%	0.6	?
CCC1C(=O)N(c2nc(C)cc(C)n2)N=C1C (stereo not given)	-13.3	2.7%	0.7	56.2µM*
C=C1N(C)c2cc([N+](=O)[O-])c(N)cc2C1(C)C	-9.5	-2.2%	-41.1*	-11.6%
COc1ccc(C(=O)Oc2c(CN3CCOCC3)cc(Cl)c3cccnc23)cc1OC	16.5	.	.	.
O=C(/C=C/c1ccc(O)c(O)c1)O[C@H](Cc1ccc(O)c(O)c1)C(=O)O	.	?	-35.1*	50.1µM*
O=C(N/N=C/c1ccc(N2CCCCC2)o1)c1ccccc1	-11.9	-17.1%	-21.1	-107.5%
Cc1cccc(S(=O)(=O)c2c(N)n(/N=C/c3ccccc3)c3nc4ccccc4nc23)c1	-9.8	-3.3%	-0.3	8.2%
O=C(N/N=C/c1ccc(Br)s1)c1ccc([N+](=O)[O-])cc1	0.7	5.8µM*	0.4	-3.1%
O=[N+]([O-])c1cc([N+](=O)[O-])c2cccnc2c1Oc1ccccc1O	7.7	-20.3%	-2.5	44.7µM*
O=C(N/N=C/c1ccc([N+](=O)[O-])o1)C1CCCC1	-93.5*	?	.	-2.6%
O=C(Cc1cccc(NC(=O)C2CCCN(C(=O)CCc3ccccc3)C2)c1)Nc1ccc(C(=O)N2CCCCC2)cc1 (stereo not given)	-7.2	.	.	.
CCOC(=O)COc1c(Cl)cc(C2NC(=S)NC(c3ccccc3)=C2C(C)=O)cc1OC (stereo not given)	-14.6	-17.8%	5.0	-4.6%
O=C(O)c1cc2c(N3CCC(Cc4ccccc4)CC3)ncnc2s1	-7.9	5.1%	8.6	6.7%
NC(=O)c1ccccc1NC(=O)c1cccc(C(=O)Nc2ccccc2C(N)=O)n1	-22.4	.	.	.
CC(C)(C)C1CCC(=NNc2nc3ccccc3[nH]2)CC1 (stereo not given)	3.6	-1.4%	0.7	-9.4%
O=C(CN1CCCC1)Nc1ccccc1Sc1ccccc1	-16.9	9.0%	4.7	-6.6%
Cn1c(=O)[nH]c(=O)c2c1nc(CN1CCN(c3ccccc3F)CC1)n2CCCc1ccccc1	2.5	6.51µM*	-2.3	-3.5%
Cc1ccc(-c2ccccc2NC(=O)CCl)o1	-15.6	0.2%	-49.5*	20.3%
O=C(CNC(=O)c1cccs1)c1ccc(Br)cc1	-7.0	?	2.6	12.4%
O=C(C=Cc1ccccc1)CC(c1ccccc1)N1CCOCC1 (stereo not given)	-19.2	.	.	.
Nc1c(Cl)ncnc1N/N=C/c1ccc(O)cc1	0.8	?	-0.6	56.2µM*
Cc1cc(C(=O)NC2CCCc3c2cnn3-c2ccccc2F)nc(C)n1 (stereo not given)	-0.8	13µM*	.	-6.5%
Cc1c(NC(=O)c2cc(-c3ccccc3)nc3ccccc23)c(=O)n(-c2ccccc2)n1C	-23.5	5.8µM*	.	.
COC1=CC(=O)c2ccccc2C1=O	-16.3	18.3µM*	.	.
SMILES	Giardia kill	ELG1 DNA repair	Coupling enz	Sfp inh
O=C(NC(=S)Nc1cccnc1)c1ccccc1	-17.6	?	-2.6	79.4µM*
Oc1cc2c(cc1C(c1ccc(Br)cc1)N1CCCC1)OCO2 (stereo not given)	-17.1	?	-12.6	17.8µM*
COc1ccccc1C(=O)NC(CCSC)C(=O)NCc1ccncc1 (stereo not given)	-9.8	11.4%	.	.
Cc1cc(NC(=O)CC2CCCC2)n(-c2nc3ccccc3[nH]2)n1	-18.3	23.1µM*	-2.1	11.6%
COc1ccc(/C=C/c2nc(S(=O)(=O)c3ccccc3)c(N(C)C)o2)cc1	10.0	?	.	6.8%
NC(=O)[C@@H]1CC2(CC(c3cccc(NC(=O)COc4ccc(Cl)cc4)c3)=NO2)CN1C(=O)c1ccccc1 (stereo not given in full)	2.5	-10.5%	-2.0	3.3%
Cc1c(-c2ccc(/C=N/NC(=O)C(=O)Nc3ccccc3F)o2)cccc1[N+](=O)[O-]	-2.3	-1.7%	2.3	2.1%
Cc1cc(C(=O)O)ccc1[C@H](N)C(=O)O	.	.	3.3	?
CSc1nc(N)nc(SCC(=O)C23CC4CC(CC(C4)C2)C3)c1C#N	7.0	20.6µM*	-1.5	6.3%
CCOc1ccccc1OCCCC(=O)Nc1ccc(OC)nc1	2.7	-1.9%	-31.8*	4.0%
Nc1c(C(=O)NCCN2CCOCC2)c2nc3ccccc3nc2n1-c1cccc(F)c1	10.8	?	0.2	-3.5%
CCC1=Nc2ccccc2NC2=C1C(=O)CCC2	-0.9	?	-17.5	35.5µM*
O=C(CCNC(=O)c1ccco1)Nc1ccc(OC(F)F)cc1	-0.1	-5.5%	1.7	-2.5%
COc1ccc(NC(=O)CSc2c(C)nn(-c3nnc(C)c(=O)[nH]3)c2C)cc1	-9.8	9.0%	-1.3	50.1µM*
Cc1cc(/C=C2\SC(N)=NC2=O)c(C)n1-c1ccccc1	-13.4	?	-0.2	50.1µM*
CC(=O)c1ccc(NC(=O)COC(=O)c2c3c(nc4ccccc24)/C(=C\c2cccs2)CCC3)cc1	?	10.3µM*	-5.8	-86.5%
COc1cc(-c2nc3ccccn3c2/N=C/c2cccc(OC)c2O)ccc1O	-4.2	-5.3%	3.5	-11.5%
Cn1nnc(NC(=S)NC(=O)c2cccs2)n1	2.4	19.0%	-7.2	-71.3%
Cc1ccc(/C=N/NC(=O)c2ccccc2OCc2ccc(F)cc2)o1	25.7	18.4µM*	-0.1	-26.3%
COc1ccc(C)cc1NC(=O)NNC(=O)C(C)Oc1ccc(F)cc1Cl (stereo not given)	21.9	-22.3%	.	9.7%
Cc1ccccc1/C=C/c1nc2ccccc2c(=O)n1CCc1ccccc1	0.4	16.4µM*	7.0	-12.8%
CCOC(=O)c1c(NC(=O)CCC(=O)N(CC)CC)sc2c1CC(C)(C)OC2	31.0	?	1.4	-8.5%
CCCn1c(-c2ccc(F)cc2)nc2c(NCCN3CCCC3)nc(C)nc21	.	.	6.0	7.7%
CCC(=O)Nc1ccc(C(=O)COC(=O)Cc2ccsc2)cc1	-20.6	17.4%	.	.
CC(=O)N1CCN(C(=S)c2ccc(Cl)cc2)CC1	4.5	?	2.5	7.08µM*
CCCN1CCN(CCCNC(=O)c2ccc(CS(=O)c3ccccc3C)o2)CC1 (stereo not given)	-21.0	16.0%	.	10.7%
O=C(Nc1ccc([N+](=O)[O-])cc1)c1cc2ccccc2nc1Cl	5.3	18.3µM*	-3.2	-25.4%
Cc1ccc(-c2cccc(NC(=O)C3C(C(=O)O)[C@@H]4C=C[C@H]3C4)c2)o1 (stereo not given in full)	-6.1	8.4%	-2.8	7.94µM*
CCOC(=O)CC(NC(=O)c1cc2cc(Cl)cc(Cl)c2oc1=O)c1cccc([N+](=O)[O-])c1 (stereo not given)	-7.9	13.8%	-3.9	3.3%
